Measurements reported in PubChem BioAssay.

Key:
[1] = NFkB reporter suppression in cystic fibrosis bronchial cells – cell-based, uHTS hits, panel, cytotoxicity readout, dose response (AID 624344); conditions: CF bronchial epithelial cells, PAF-induced NFkB reporter inhibition, with PAF, run 1; at 79 µM (top of the series) unless noted
[2] = as above; conditions: CF bronchial epithelial cells, PAF-induced NFkB reporter inhibition, with PAF, run 2; at 79 µM (top of the series) unless noted

SMILES	inhibition [1] [%]	inhibition [2]
CC(=O)c1ccc(-c2cnc3c(NC=O)cc(-c4ccc(C(=O)NC5CC5)cc4)cn23)cc1	99.5	104%
COc1ccccc1/C=C/C(=O)c1c2c(c(C)[nH]c1=O)CCCC2	110	96%
Cc1csc(CNc2ncnc3ccc(-c4ccoc4)cc23)c1	111	99.4%
Cc1nc(N)c(C#N)c(-c2cccnc2)c1-c1ccccc1	93.9	80%
O=C(N/N=C/c1ccccc1)c1[nH]c2ccc(Br)cc2c1-c1ccccc1	76.6	79.5%
COc1ccc(-c2cnc3c(NC=O)cc(-c4ccc(C(=O)N5CCOCC5)cc4)cn23)cc1OC	106	99%
COc1ccc(-c2csc3ncnc(NCCN4CCOCC4)c23)cc1	112	100%
O=C1OC(Nc2nc(-c3ccc(F)cc3)cs2)c2ccccc21 (stereo not given)	102	113%
O=C(Nc1ccc2c(c1)OCCO2)c1cc(-c2ccccn2)nc2ccc(Br)cc12	6.4	68.9%
CN(Cc1ccco1)c1ncnc2ccc(-c3ccoc3)cc12	114	101%
O=c1cc(-c2ccccc2Cl)oc2cc(O)cc(O)c12	85.2	93.7%
c1cnc2ccc(-n3ccnc3)cc2c1	115	102%
CC(=O)Oc1ccc(N(C(C)=O)S(=O)(=O)c2ccc(Cl)cc2)c2ccccc12	99.9	108%
CCCc1cc(-c2[nH]ncc2-c2ccc3c(c2)OCCCO3)c(O)cc1O	108	102%
FC(F)Sc1ccc(NC(=S)NCC2CCCCC2)cc1	106	112%
CCOC(=O)c1ccc(-n2[nH]c(-c3ccccc3)cc2=O)cc1	113	93.3%
Cc1ccc(-c2onc3ccc(C(=O)/C=C/N(C)C)cc23)cc1	101	113%
CCCCCCc1cc2cc(C(=O)OCC)c(=O)oc2cc1O	106	117%
Cc1c(O)ccc2c(-c3ccccc3)cc(=O)oc12	105	114%
CC(=O)c1ccc(Nc2ncnc3ccc(Br)cc23)cc1	91.3	98.4%

SMILES	inhibition [1] [%]	inhibition [2]
COc1cc(C(=O)Nc2nnc(-c3sccc3C)s2)cc(OC)c1OC	47.9	89.3%
Cc1cccc(NS(=O)(=O)c2ccc(-c3cnc(C4CC4)o3)cc2)c1C	105	107%
Oc1ccc(C[C@H]2CNC(=S)N2CC2CCCN2C[C@H](Cc2ccc(O)cc2)N2C[C@H](Cc3ccc(O)cc3)N(CC3CCCCC3)C2=S)cc1 (stereo not given in full)	101	105%
CC1(C)Cc2c(ccc3ccccc23)C(=O)N1	106	111%
COc1cc(/C=N/NC(=O)Nc2cccc3nsnc23)cc(OC)c1OC	89.7	82.7%
CC(=O)Oc1c(Cl)cc(N(C(C)=O)S(=O)(=O)c2ccccc2)c2ccccc12	89.7	108%
CCOc1ccc(CCN2C(=S)N([C@@H](CC(C)C)CN3CCCC3CN3C(=S)NC[C@@H]3CC(C)C)C[C@@H]2Cc2ccc(O)cc2)cc1 (stereo not given in full)	76.2	93.9%
CCOC(=O)Oc1c(OC)cc(C(=O)O[C@@H]2C[C@@H]3CN4CCc5c([nH]c6cc(OC)ccc56)[C@H]4C[C@@H]3[C@H](C(=O)OC)[C@H]2OC)cc1OC	54.6	42.4%
CCOC(=O)[C@@H]1[C@H]2COc3ccc(Br)cc3[C@H]2N2C(=O)N(c3ccc(C)cc3)C(=O)[C@]12C	14.6	35.9%
COc1ccc(S(=O)(=O)N2c3cc(C)ccc3OCC2C(C)(C)C)cc1 (stereo not given)	103	81.9%
COc1cccc(NC(=O)Nc2nnc(CC(=O)Nc3ccccc3)s2)c1	90.4	85.1%
CC(=O)N1CC(=O)N=C1SCC(=O)Nc1nc(C)c(-c2ccccc2)s1	62.6	73.4%
OCCN1CCN(c2ncnc3ccc(Br)cc23)CC1	95.4	107%
CCN(CC)CCNC(=O)c1ccc(NC(=O)C2CCN(c3ncnc4sc(C)c(C)c34)CC2)cc1	112	103%
COc1ccccc1[C@]1(C)ON(c2ccccc2C(F)(F)F)C1=O	105	109%
Oc1ccc(Nc2ncnc3scc(-c4ccccc4)c23)cc1	56	41%
O=C(NCCc1ccccc1)c1coc(=O)c(Br)c1	84	106% [at 39.5 µM]
Cc1cnc(C=O)c2cccc([N+](=O)[O-])c12	110	106%
O=C(/C=C/c1cccs1)Nc1cccc(NC(=O)/C=C/c2cccs2)n1	97.2	96.4%
Cc1nn(-c2nccs2)c2c1C(=O)CC(C)(C)C2Br (stereo not given)	108	115%
